Screens (PubChem BioAssay)
PvdQ inh: P. aeruginosa PvdQ acylase inhibitors, primary screen, biochemical, fluorescence, plate reader and imaging, single point. PvdQ acylase [Pseudomonas aeruginosa LESB58]. inhibition, % at 10 µM. 340,000 compounds, 0.063% hits. purified PvdQ acylase; in the data active means inhibition above about 30%, passing the limit was not always enough;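 further: 0% = vehicle neutral wells and 100% = reference inhibitor wells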
ERp5 block: inhibitors of ERp5-driven insulin aggregation, primary screen, biochemical, turbidity, absorbance 650 nm, single point. 90 min. Protein disulfide-isomerase A6 (Homo sapiens), Q15084. AID 651711, 2012. 350,000 compounds, 0.05% hits. inhibition, % at 9.99 µM;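 active means mean replicate inhibition above about 25%, with every replicate also reaching it, limit read from the data, passing the limit was not always enough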
PDI turbidity: inhibitors of human PDI, primary screen, biochemical, turbidity, single point, plate reader | Protein disulfide-isomerase (Homo sapiens), P07237 | PDI insulin aggregation turbidity, A650, 90 min | inhibition, % at 10 µM | 350,000 compounds, 0.052% hits | AID 588391, 2011;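 active means mean inhibition across replicates of 30% or more, whatever share of single replicates reach that level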
Rtt109 HAT inh: inhibitors of C. albicans Rtt109/Vps75 HAT, primary screen, biochemical, ThioGlo CoA-SH fluorescence, plate reader | AID 540336, 2011 | 330,000 compounds, 0.16% hits | purified Rtt109/Vps75, 4 h | inhibition, % at 34.9 µM;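 active means inhibition of at least 50% in every replicate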
Target sequence (Q5AAJ8 whole entry, looked up): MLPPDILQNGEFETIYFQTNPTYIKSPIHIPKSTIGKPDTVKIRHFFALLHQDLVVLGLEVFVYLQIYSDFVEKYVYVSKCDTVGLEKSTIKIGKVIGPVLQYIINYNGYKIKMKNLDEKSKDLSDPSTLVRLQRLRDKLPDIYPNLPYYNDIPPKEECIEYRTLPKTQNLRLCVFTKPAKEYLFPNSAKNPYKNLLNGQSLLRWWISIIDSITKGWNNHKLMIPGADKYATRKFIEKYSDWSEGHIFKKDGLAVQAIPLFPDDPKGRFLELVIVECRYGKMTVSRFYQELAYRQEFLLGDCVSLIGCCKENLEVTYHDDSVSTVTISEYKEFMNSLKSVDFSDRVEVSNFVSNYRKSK
ERAP1 inh: human ERAP1 aminopeptidase inhibitors, primary screen, biochemical, single point, plate reader; Endoplasmic reticulum aminopeptidase 1 (Homo sapiens), Q9NZ08; recombinant ERAP1, Leu-AMC fluorescence, 60 min; inhibition, % at 10.7 µM; 340,000 compounds, 0.15% hits;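 active means mean replicate inhibition of at least 30%, or all replicates individually reaching that 30% level; inactive means mean below 30% and not every replicate reaching it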;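 further: 0% = neutral control wells and 100% = L-leucinethiol positive control wells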
* = called active by the depositor; i = inactive; · = no result shown. Compounds with a hit are over-represented: about 0.35% of the library has one in this group of screens.

SMILES	PvdQ inh	ERp5 block	PDI turbidity	Rtt109 HAT inh	ERAP1 inh
COc1ccc(NC(=O)N(C)C[C@H]2OCCCC[C@@H](C)Oc3ccc(NS(C)(=O)=O)cc3C(=O)N([C@H](C)CO)C[C@H]2C)cc1	·	3	·	·	5
C[C@H](CO)N1C[C@H](C)[C@@H](CN(C)C(=O)Nc2ccc(F)cc2)Oc2c(NC(=O)Nc3ccc(F)cc3)cccc2C1=O	·	9	·	·	-8
CCOC(=O)C1CCN(c2c(NCCCN3CCCCC3)c(=O)c2=O)CC1	-8	1	2	-8	·
C[C@H]1c2cccc(O)c2C(O)=C2C(=O)C3(O)C(O)=C(C(N)=O)C(=O)[C@@H](N(C)C)[C@@H]3[C@@H](O)[C@@H]21 (some centres undefined)	12	2	-6	1	4
Cc1ccc(S(=O)(=O)Nc2ccc3c(c2)CC(=O)N([C@H](C)CO)C[C@H](C)[C@H](CN(C)S(=O)(=O)c2cn(C)cn2)O3)cc1	·	0	·	·	-4
C#CCOCCOCCOCCNc1nc(N2CCN(C(=O)[C@H](CCCCN)n3cc([C@@H](N)C(C)CC)nn3)CC2)nc(N2CCN(C(=O)[C@H](Cc3cc4ccccc4[nH]3)n3cc([C@@H](N)CC(C)C)nn3)CC2)n1 (some centres undefined)	-22	·	44*	47	·
O=S(=O)(c1cccc(-c2n[nH]c(=S)n2-c2cccc(C(F)(F)F)c2)c1)N1CCOCC1	-4	8	-8	4	5
CCOc1cc(/C=C/c2cccc[n+]2C)ccc1OCC(=O)Nc1ccc(C)cc1	-13	0	-10	5	73*
C[C@@H]1CN([C@H](C)CO)C(=O)c2cc(NS(=O)(=O)c3cn(C)cn3)ccc2O[C@H]1CN(C)CC1CC1	·	-1	·	·	0
Cc1ccc(S(=O)(=O)N(C)C[C@H]2OCCCC[C@H](C)Oc3ccc(NS(=O)(=O)c4ccc(F)cc4)cc3C(=O)N([C@H](C)CO)C[C@@H]2C)cc1	·	1	·	·	2
CCOc1ccc(CCNC(=O)COC(=O)Cn2cnc3c2c(=O)n(C)c(=O)n3C)cc1OCC	-17	3	-3	-9	48*
C[C@@H]1O[C@@H](OC[C@@H]2O[C@H](Oc3c(-c4ccc(O)cc4)oc4cc(O)cc(O)c4c3=O)[C@@H](O)[C@H](O)[C@H]2O)[C@H](O)[C@H](O)[C@H]1O	-1	3	65*	9	2
C[C@@H]1CN([C@H](C)CO)C(=O)c2c(c3ccccc3n2C)-c2ccccc2CO[C@H]1CN(C)S(=O)(=O)c1ccc(C#N)cc1	·	4	·	·	-1
O=C1C=CC2(O[C@H](c3ccccc3)[C@@H](c3ccccc3)O2)[C@H](Sc2ccccc2O)C1	-7	1	23	1	33*
O=c1oc2c(CN3CCN(CCO)CC3)c(O)ccc2cc1-c1ccccn1	-25	-1	-1	i	98*
Cc1ccc2nc(N(CCCN(C)C)C(=O)c3ccc4c(c3)CCCC4)sc2c1	2	·	7	63*	·
CCOCC(=O)Nc1nc2ccc(OCC)cc2s1	-18	·	6	-11	·
O=C(CCCOc1ccccc1)N1CCN(S(=O)(=O)c2ccc(Cl)cc2)CC1	-20	-3	5	-3	3
COC(=O)c1[nH]nc(-c2ccccc2)c1-c1ccccc1	0	1	-4	54*	·
Cc1cccc(N2CCN(C(=O)Cn3nc(C)n4cccc4c3=O)CC2C)c1 (centres undefined)	-15	-4	·	-5	6
COCC1OC(OC(C)C(O)c2cnc3nc(N)[nH]c(=O)c3n2)C(O)C(OC)C1O (centres undefined)	·	5	·	·	33*
CN1CCN(C(=O)C[C@H]2C=C[C@@H](NC(=O)Nc3ccccc3F)[C@H](CO)O2)CC1	·	-5	·	·	-1
C[C@@H]1CN([C@H](C)CO)C(=O)Cc2cc(NS(=O)(=O)c3ccc(Cl)cc3)ccc2O[C@H]1CN(C)C(=O)Nc1ccc(C(F)(F)F)cc1	·	3	·	·	1
O=[N+]([O-])c1ccc(N2CCCC2)nc1	39*	-1	-14	-6	4
Cc1ccc(Cl)cc1NC(=O)CCC(=O)O	-24	2	-1	-5	45*
CCOC(=O)CCCn1ncn2c(cc3occc32)c1=O	33*	·	5	-11	·
COc1ccc2c(C)cc(N3CCN(Cc4ccccc4)CC3)nc2c1	11	1	-40	-2	37*
CCCC#Cc1cnc2c(c1)C(=O)N([C@@H](C)CO)C[C@H](C)[C@H](CN(C)C(=O)c1cccnc1)O2	·	0	·	·	0
CC(=O)N1[C@@H]2c3ccc(-c4ccc(F)cc4)c(=O)n3C[C@H]1[C@H](CO)[C@H]2C(=O)N(C)C	·	-1	·	·	-3
